± gives the standard deviation of the averaged measurements.
Tests used:
Assay in all cases: promoter activity interaction Z-score (Lux/OD deviation from empty-vector control); higher = stronger promoter induction by the compound
[1] = test system: E. coli BW25113 acrABp lux reporter
Summary of the method: (§1)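 OD600 and luminescence of E. coli BW25113 reporter cultures (40 µl LB Lennox, 384-well plates, 37°C) were measured every 30 min for 12 h. Integration ran over 0–8 h for wild type or 1–9 h for deletion strains, and wells with growth below 10% of the median were dropped. The score is the Z-transformed residual of growth-normalised luminescence fitted against a control.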

[2] = test system: E. coli BW25113 marRABp lux reporter
Summary of the method: as §1

[3] = test system: E. coli BW25113 micFp lux reporter
Summary of the method: as §1

[4] = test system: E. coli BW25113 ompFp lux reporter
Summary of the method: as §1

[5] = test system: E. coli BW25113 robp lux reporter
Summary of the method: as §1

[6] = test system: E. coli BW25113 soxSp lux reporter
Summary of the method: as §1

[7] = test system: E. coli BW25113 tolCp lux reporter
Summary of the method: as §1

[8] = 28.4 µg/ml, genetic background: wild type
[9] = 28.4 µg/ml, genetic background: ΔmarA
[10] = 28.4 µg/ml, genetic background: Δrob
[11] = 28.4 µg/ml, genetic background: ΔsoxS
[12] = 56.8 µg/ml, genetic background: wild type
[13] = 56.8 µg/ml, genetic background: ΔmarA
[14] = 56.8 µg/ml, genetic background: Δrob
[15] = 56.8 µg/ml, genetic background: ΔsoxS
[16] = 113.7 µg/ml, genetic background: wild type
[17] = 113.7 µg/ml, genetic background: ΔmarA
[18] = 113.7 µg/ml, genetic background: Δrob
[19] = 113.7 µg/ml, genetic background: ΔsoxS
[20] = 227.3 µg/ml, genetic background: wild type
[21] = 227.3 µg/ml, genetic background: ΔmarA
[22] = 227.3 µg/ml, genetic background: Δrob
[23] = 227.3 µg/ml, genetic background: ΔsoxS

SMILES: O=c1[nH]c(=O)c2[nH]c(O)nc2[nH]1 [Sodium urate]
- promoter activity interaction Z-score [1, 8]: 0.0607 ± 0.068
- promoter activity interaction Z-score [1, 9]: -0.691 ± 0.25
- promoter activity interaction Z-score [1, 10]: 0.112 ± 0.14
- promoter activity interaction Z-score [1, 11]: -0.119 ± 0.36
- promoter activity interaction Z-score [1, 12]: 0.0108 ± 0.15
- promoter activity interaction Z-score [1, 13]: -1.36 ± 0.16
- promoter activity interaction Z-score [1, 14]: 0.00464 ± 0.19
- promoter activity interaction Z-score [1, 15]: -0.118 ± 0.35
- promoter activity interaction Z-score [1, 16]: 0.121 ± 0.12
- promoter activity interaction Z-score [1, 17]: -1.18 ± 0.34
- promoter activity interaction Z-score [1, 18]: -0.0273 ± 0.041
- promoter activity interaction Z-score [1, 19]: -0.102 ± 0.19
- promoter activity interaction Z-score [1, 20]: 0.0857 ± 0.087
- promoter activity interaction Z-score [1, 21]: -0.114 ± 0.23
- promoter activity interaction Z-score [1, 22]: 0.315 ± 0.14
- promoter activity interaction Z-score [1, 23]: -0.127 ± 0.56
- promoter activity interaction Z-score [2, 8]: -0.098 ± 0.014
- promoter activity interaction Z-score [2, 9]: -0.367 ± 0.46
- promoter activity interaction Z-score [2, 10]: -0.0815 ± 0.3
- promoter activity interaction Z-score [2, 11]: -0.136 ± 0.38
- promoter activity interaction Z-score [2, 12]: -0.215 ± 0.019
- promoter activity interaction Z-score [2, 13]: -0.183 ± 0.45
- promoter activity interaction Z-score [2, 14]: -0.209 ± 0.11
- promoter activity interaction Z-score [2, 15]: -0.198 ± 0.26
- promoter activity interaction Z-score [2, 16]: 0.0146 ± 0.11
- promoter activity interaction Z-score [2, 17]: -0.285 ± 0.48
- promoter activity interaction Z-score [2, 18]: -0.227 ± 0.062
- promoter activity interaction Z-score [2, 19]: -0.19 ± 0.33
- promoter activity interaction Z-score [2, 20]: -0.107 ± 0.15
- promoter activity interaction Z-score [2, 21]: 0.16 ± 0.43
- promoter activity interaction Z-score [2, 22]: -0.0974 ± 0.043
- promoter activity interaction Z-score [2, 23]: -0.0308 ± 0.28
- promoter activity interaction Z-score [3, 8]: 0.0581 ± 0.23
- promoter activity interaction Z-score [3, 9]: -0.118 ± 0.23
- promoter activity interaction Z-score [3, 10]: -0.0289 ± 0.19
- promoter activity interaction Z-score [3, 11]: 0.0526 ± 0.22
- promoter activity interaction Z-score [3, 12]: 0.0725 ± 0.02
- promoter activity interaction Z-score [3, 13]: -0.0713 ± 0.39
- promoter activity interaction Z-score [3, 14]: 0.0271 ± 0.23
- promoter activity interaction Z-score [3, 15]: 0.0688 ± 0.17
- promoter activity interaction Z-score [3, 16]: 0.114 ± 0.09
- promoter activity interaction Z-score [3, 17]: -0.218 ± 0.078
- promoter activity interaction Z-score [3, 18]: -0.082 ± 0.13
- promoter activity interaction Z-score [3, 19]: 0.0891 ± 0.29
- promoter activity interaction Z-score [3, 20]: 0.0879 ± 0.087
- promoter activity interaction Z-score [3, 21]: -0.0859 ± 0.057
- promoter activity interaction Z-score [3, 22]: -0.12 ± 0.13
- promoter activity interaction Z-score [3, 23]: -0.223 ± 0.39
- promoter activity interaction Z-score [4, 8]: -0.0285 ± 0.013
- promoter activity interaction Z-score [4, 9]: -0.27 ± 0.27
- promoter activity interaction Z-score [4, 10]: -0.245 ± 0.31
- promoter activity interaction Z-score [4, 11]: 0.0289 ± 0.054
- promoter activity interaction Z-score [4, 12]: 0.162 ± 0.082
- promoter activity interaction Z-score [4, 13]: -0.186 ± 0.1
- promoter activity interaction Z-score [4, 14]: -0.168 ± 0.14
- promoter activity interaction Z-score [4, 15]: 0.253 ± 0.42
- promoter activity interaction Z-score [4, 16]: 0.31 ± 0.34
- promoter activity interaction Z-score [4, 17]: -0.874 ± 0.12
- promoter activity interaction Z-score [4, 18]: -0.0944 ± 0.13
- promoter activity interaction Z-score [4, 19]: 0.241 ± 0.093
- promoter activity interaction Z-score [4, 20]: 0.726 ± 0.41
- promoter activity interaction Z-score [4, 21]: 0.504 ± 0.044
- promoter activity interaction Z-score [4, 22]: 0.739 ± 0.45
- promoter activity interaction Z-score [4, 23]: 0.654 ± 0.45
- promoter activity interaction Z-score [5, 8]: 0.189 ± 0.027
- promoter activity interaction Z-score [5, 9]: -0.944 ± 0.38
- promoter activity interaction Z-score [5, 10]: -0.184 ± 0.64
- promoter activity interaction Z-score [5, 11]: 0.198 ± 0.34
- promoter activity interaction Z-score [5, 12]: 0.19 ± 0.1
- promoter activity interaction Z-score [5, 13]: -0.157 ± 0.22
- promoter activity interaction Z-score [5, 14]: 0.189 ± 0.29
- promoter activity interaction Z-score [5, 15]: 0.0419 ± 0.49
- promoter activity interaction Z-score [5, 16]: 0.246 ± 0.37
- promoter activity interaction Z-score [5, 17]: -1.37 ± 0.15
- promoter activity interaction Z-score [5, 18]: -0.253 ± 0.052
- promoter activity interaction Z-score [5, 19]: -0.163 ± 0.39
- promoter activity interaction Z-score [5, 20]: 0.613 ± 0.94
- promoter activity interaction Z-score [5, 21]: 0.235 ± 0.099
- promoter activity interaction Z-score [5, 22]: 0.286 ± 0.0035
- promoter activity interaction Z-score [5, 23]: 1.01 ± 0.33
- promoter activity interaction Z-score [6, 8]: 0.0961 ± 0.26
- promoter activity interaction Z-score [6, 9]: -0.0522 ± 0.15
- promoter activity interaction Z-score [6, 10]: 0.0395 ± 0.24
- promoter activity interaction Z-score [6, 11]: -0.0315 ± 0.002
- promoter activity interaction Z-score [6, 12]: -0.0307 ± 0.019
- promoter activity interaction Z-score [6, 13]: -0.0796 ± 0.096
- promoter activity interaction Z-score [6, 14]: 0.0954 ± 0.4
- promoter activity interaction Z-score [6, 15]: -0.135 ± 0.051
- promoter activity interaction Z-score [6, 16]: 0.0999 ± 0.14
- promoter activity interaction Z-score [6, 17]: -0.0884 ± 0.18
- promoter activity interaction Z-score [6, 18]: -0.00479 ± 0.23
- promoter activity interaction Z-score [6, 19]: 0.0412 ± 0.16
- promoter activity interaction Z-score [6, 20]: -0.0463 ± 0.28
- promoter activity interaction Z-score [6, 21]: -0.0252 ± 0.33
- promoter activity interaction Z-score [6, 22]: 0.122 ± 0.45
- promoter activity interaction Z-score [6, 23]: -0.094 ± 0.097
- promoter activity interaction Z-score [7, 8]: 0.639 ± 0.76
- promoter activity interaction Z-score [7, 9]: 0.214 ± 0.76
- promoter activity interaction Z-score [7, 10]: -0.337 ± 0.13
- promoter activity interaction Z-score [7, 11]: 0.0334 ± 0.15
- promoter activity interaction Z-score [7, 12]: -0.365 ± 0.23
- promoter activity interaction Z-score [7, 13]: -0.26 ± 0.17
- promoter activity interaction Z-score [7, 14]: 0.0782 ± 0.61
- promoter activity interaction Z-score [7, 15]: -0.0978 ± 0.24
- promoter activity interaction Z-score [7, 16]: -0.0784 ± 0.044
- promoter activity interaction Z-score [7, 17]: -0.877 ± 0.12
- promoter activity interaction Z-score [7, 18]: -0.397 ± 1.1
- promoter activity interaction Z-score [7, 19]: 0.132 ± 0.047
- promoter activity interaction Z-score [7, 20]: -0.0307 ± 0.037
- promoter activity interaction Z-score [7, 21]: -0.7 ± 0.17
- promoter activity interaction Z-score [7, 22]: 1.21 ± 1.3
- promoter activity interaction Z-score [7, 23]: -0.0415 ± 0.19

Source: the supplement of paper PMC12282887
